In PubChem BioAssay AID1159580 (chemical genetic matrix, 2015):
Where “and” joins values, the source holds several entries; their conditions need not be identical. Equal entries are not always repeated. Hit rate of the full screen: of about 5,500 compounds, about 2,000 (36%) were called active. Not shown: some 18% with an inconclusive outcome. Rule as the data show it: active = normalized growth mostly below about 0.91 (no sharp cut-off); inconclusive = no clear call, values can overlap the other calls; inactive = mostly above about 0.92. This is one part of the list.

Assay: chemical genetic growth profiling, strain panel (AID 1159580);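 also: tested at 20 µM; growth read once vehicle control cultures reached saturation at 30 °C; 1 = growth at the plate median or of vehicle wells; lower values mean less growth of the strain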
Details: S. cerevisiae deletion strains, growth OD

Measured: normalized growth

NC[C@H]1O[C@H](O[C@H]2[C@H](O)[C@@H](O[C@H]3O[C@H](CO)[C@@H](O)[C@H](N)[C@H]3O)[C@H](N)C[C@@H]2N)[C@H](N)C[C@@H]1O
inactive: locus YAL013W, strain DEP1, stronger effect = lower value 1 | locus YAL021C, strain ccr4, stronger effect = lower value 0.979 | locus YAL026C, strain drs2, stronger effect = lower value 1.01 | locus YAL030W, strain snc1, stronger effect = lower value 1.01 | locus YBL061C, strain skt5, stronger effect = lower value 1.01 | locus YBR009C, strain hhf1, stronger effect = lower value 1.05 | locus YBR021W, strain FUR4, stronger effect = lower value 1.02 | locus YBR023C, strain chs3, stronger effect = lower value 1.01 | locus YBR171W, strain sec66, stronger effect = lower value 1.01 | locus YBR229C, strain ROT2, stronger effect = lower value 1.01 | locus YBR231C, strain swc5, stronger effect = lower value 0.987 | locus YBR279W, strain paf1, stronger effect = lower value 1.02 | locus YCL011C, strain gbp2, stronger effect = lower value 1.02 | locus YCL016C, strain dcc1, stronger effect = lower value 1.02 | locus YCL029C, strain bik1, stronger effect = lower value 1.02 | locus YCL061C, strain MRC1, stronger effect = lower value 0.994 | locus YCL069W, strain vba3, stronger effect = lower value 1.01 | locus YCR088W, strain abp1, stronger effect = lower value 1.01 | locus YDL005C, strain med2, stronger effect = lower value 1 | locus YDL035C, strain GPR1, stronger effect = lower value 1 | locus YDL040C, strain nat1, stronger effect = lower value 1.02 | locus YDL074C, strain BRE1, stronger effect = lower value 0.971 | locus YDL101C, strain DUN1, stronger effect = lower value 0.997 | locus YDL134C, strain PPH21, stronger effect = lower value 1.01 | locus YDL185W, strain tfp1, stronger effect = lower value 1 | locus YDL192W, strain arf1, stronger effect = lower value 1.01 | locus YDR001C, strain nth1, stronger effect = lower value 1.01 | locus YDR069C, strain doa4, stronger effect = lower value 0.985 | locus YDR101C, strain arx1, stronger effect = lower value 1.02 | locus YDR137W, strain rgp1, stronger effect = lower value 0.99 | locus YDR159W, strain sac3, stronger effect = lower value 0.987 | locus YDR162C, strain NBP2, stronger effect = lower value 1.01 | locus YDR195W, strain ref2 1.01 | locus YDR297W, strain sur2, stronger effect = lower value 1.01 | locus YDR318W, strain mcm21, stronger effect = lower value 1.02 | locus YDR334W, strain swr1, stronger effect = lower value 1.02 | locus YDR335W, strain msn5, stronger effect = lower value 1.01 | locus YDR388W, stronger effect = lower value 1.02 | locus YDR392W, strain spt3, stronger effect = lower value 0.907 | locus YDR502C, strain sam2, stronger effect = lower value 1 | locus YEL003W, strain gim4, stronger effect = lower value 1.03 | locus YEL037C, strain rad23, stronger effect = lower value 1.02 | locus YEL061C, strain CIN8 (second series), stronger effect = lower value 1.02 | locus YEL061C, strain CIN8, stronger effect = lower value 0.988 | locus YER015W, strain faa2, stronger effect = lower value 1.02 | locus YER016W, strain bim1, stronger effect = lower value 1.01 | locus YER110C, stronger effect = lower value 1.01 | locus YER111C, strain swi4, stronger effect = lower value 1.01 | locus YER155C, strain BEM2 (second series), stronger effect = lower value 0.911 | locus YER155C, strain BEM2, stronger effect = lower value 1.02 | locus YER167W, strain BCK2, stronger effect = lower value 1.01 | locus YFR010W, strain ubp6, stronger effect = lower value 1.02 | locus YGL078C, strain dbp3, stronger effect = lower value 1 | locus YGL086W, strain mad1, stronger effect = lower value 0.991 | locus YGL167C, strain pmr1, stronger effect = lower value 1.01 | locus YGL173C, strain kem1, stronger effect = lower value 1.01 | locus YGL227W, strain vid30, stronger effect = lower value 1.01 | locus YGL240W, strain doc1, stronger effect = lower value 0.978 | locus YGL248W, strain PDE1, stronger effect = lower value 0.999 | locus YGL253W, strain hxk2, stronger effect = lower value 1.01 | locus YGR135W, strain pre9, stronger effect = lower value 1.01 | locus YGR252W, strain gcn5, stronger effect = lower value 0.944 | locus YHR013C, strain ard1, stronger effect = lower value 0.952 | locus YHR027C, strain rpn1, stronger effect = lower value 1.02 | locus YHR030C, strain SLT2, stronger effect = lower value 1.01 and 0.98 | locus YHR079C, strain IRE1 (second series), stronger effect = lower value 1.02 | locus YHR079C, strain IRE1, stronger effect = lower value 0.985 | locus YHR094C, strain hxt1, stronger effect = lower value 1.02 | locus YHR129C, strain ARP1, stronger effect = lower value 1.01 | locus YHR142W, strain chs7, stronger effect = lower value 1.03 | locus YHR200W, strain rpn10, stronger effect = lower value 1.01 | locus YIL066C, strain RNR3, stronger effect = lower value 1 | locus YIL073C, strain SPO22, stronger effect = lower value 1.05 | locus YIL125W, strain kgd1, stronger effect = lower value 1 | locus YIR030C, strain dcg1, stronger effect = lower value 1.02 | locus YJL092W, strain hpr5, stronger effect = lower value 1.02 | locus YJL095W, strain BCK1 (second series), stronger effect = lower value 1.04 | locus YJL095W, strain BCK1, stronger effect = lower value 0.985 and 0.999 | locus YJL115W, strain asf1, stronger effect = lower value 1.01 | locus YJL129C, strain trk1, stronger effect = lower value 1 | locus YJL134W, strain LCB3, stronger effect = lower value 1.01 | locus YJL154C, strain vps35, stronger effect = lower value 1.02 | locus YJL164C, strain tpk1, stronger effect = lower value 1.03 | locus YJL166W, strain qcr8, stronger effect = lower value 0.979 | locus YJL168C, strain set2, stronger effect = lower value 1.01 | locus YJL187C, strain SWE1 (second series), stronger effect = lower value 1 | locus YJL187C, strain SWE1, stronger effect = lower value 1.03 | locus YJR043C, strain POL32, stronger effect = lower value 0.98 | locus YJR066W, strain TOR1, stronger effect = lower value 0.951
